CXXC DNA block: qHTS Fluorescence Polarization Assay for Inhibitors of MLL CXXC domain - DNA interaction | Histone-lysine N-methyltransferase 2A (Homo sapiens), Q03164 | MLL-CXXC / FITC-HOXA9 DNA fluorescence polarization | Potency, µM (series often up to 115 µM), hits mostly inhibitors | actives 0.037% (n = 290,000) | AID 2662, 2010; active = well fitted inhibition curve with a large enough effect in the polarisation, with a control signal flat, not every such curve was filed as active; inconclusive = small, poorly fitted or top-dose-only effect, or effect the other way, or a change in a side signal; inactive = no such curve, though single readings can be large or run the other way; the % refers to the polarisation
Target sequence (Q03164 whole entry, looked up, the tested form may be a part): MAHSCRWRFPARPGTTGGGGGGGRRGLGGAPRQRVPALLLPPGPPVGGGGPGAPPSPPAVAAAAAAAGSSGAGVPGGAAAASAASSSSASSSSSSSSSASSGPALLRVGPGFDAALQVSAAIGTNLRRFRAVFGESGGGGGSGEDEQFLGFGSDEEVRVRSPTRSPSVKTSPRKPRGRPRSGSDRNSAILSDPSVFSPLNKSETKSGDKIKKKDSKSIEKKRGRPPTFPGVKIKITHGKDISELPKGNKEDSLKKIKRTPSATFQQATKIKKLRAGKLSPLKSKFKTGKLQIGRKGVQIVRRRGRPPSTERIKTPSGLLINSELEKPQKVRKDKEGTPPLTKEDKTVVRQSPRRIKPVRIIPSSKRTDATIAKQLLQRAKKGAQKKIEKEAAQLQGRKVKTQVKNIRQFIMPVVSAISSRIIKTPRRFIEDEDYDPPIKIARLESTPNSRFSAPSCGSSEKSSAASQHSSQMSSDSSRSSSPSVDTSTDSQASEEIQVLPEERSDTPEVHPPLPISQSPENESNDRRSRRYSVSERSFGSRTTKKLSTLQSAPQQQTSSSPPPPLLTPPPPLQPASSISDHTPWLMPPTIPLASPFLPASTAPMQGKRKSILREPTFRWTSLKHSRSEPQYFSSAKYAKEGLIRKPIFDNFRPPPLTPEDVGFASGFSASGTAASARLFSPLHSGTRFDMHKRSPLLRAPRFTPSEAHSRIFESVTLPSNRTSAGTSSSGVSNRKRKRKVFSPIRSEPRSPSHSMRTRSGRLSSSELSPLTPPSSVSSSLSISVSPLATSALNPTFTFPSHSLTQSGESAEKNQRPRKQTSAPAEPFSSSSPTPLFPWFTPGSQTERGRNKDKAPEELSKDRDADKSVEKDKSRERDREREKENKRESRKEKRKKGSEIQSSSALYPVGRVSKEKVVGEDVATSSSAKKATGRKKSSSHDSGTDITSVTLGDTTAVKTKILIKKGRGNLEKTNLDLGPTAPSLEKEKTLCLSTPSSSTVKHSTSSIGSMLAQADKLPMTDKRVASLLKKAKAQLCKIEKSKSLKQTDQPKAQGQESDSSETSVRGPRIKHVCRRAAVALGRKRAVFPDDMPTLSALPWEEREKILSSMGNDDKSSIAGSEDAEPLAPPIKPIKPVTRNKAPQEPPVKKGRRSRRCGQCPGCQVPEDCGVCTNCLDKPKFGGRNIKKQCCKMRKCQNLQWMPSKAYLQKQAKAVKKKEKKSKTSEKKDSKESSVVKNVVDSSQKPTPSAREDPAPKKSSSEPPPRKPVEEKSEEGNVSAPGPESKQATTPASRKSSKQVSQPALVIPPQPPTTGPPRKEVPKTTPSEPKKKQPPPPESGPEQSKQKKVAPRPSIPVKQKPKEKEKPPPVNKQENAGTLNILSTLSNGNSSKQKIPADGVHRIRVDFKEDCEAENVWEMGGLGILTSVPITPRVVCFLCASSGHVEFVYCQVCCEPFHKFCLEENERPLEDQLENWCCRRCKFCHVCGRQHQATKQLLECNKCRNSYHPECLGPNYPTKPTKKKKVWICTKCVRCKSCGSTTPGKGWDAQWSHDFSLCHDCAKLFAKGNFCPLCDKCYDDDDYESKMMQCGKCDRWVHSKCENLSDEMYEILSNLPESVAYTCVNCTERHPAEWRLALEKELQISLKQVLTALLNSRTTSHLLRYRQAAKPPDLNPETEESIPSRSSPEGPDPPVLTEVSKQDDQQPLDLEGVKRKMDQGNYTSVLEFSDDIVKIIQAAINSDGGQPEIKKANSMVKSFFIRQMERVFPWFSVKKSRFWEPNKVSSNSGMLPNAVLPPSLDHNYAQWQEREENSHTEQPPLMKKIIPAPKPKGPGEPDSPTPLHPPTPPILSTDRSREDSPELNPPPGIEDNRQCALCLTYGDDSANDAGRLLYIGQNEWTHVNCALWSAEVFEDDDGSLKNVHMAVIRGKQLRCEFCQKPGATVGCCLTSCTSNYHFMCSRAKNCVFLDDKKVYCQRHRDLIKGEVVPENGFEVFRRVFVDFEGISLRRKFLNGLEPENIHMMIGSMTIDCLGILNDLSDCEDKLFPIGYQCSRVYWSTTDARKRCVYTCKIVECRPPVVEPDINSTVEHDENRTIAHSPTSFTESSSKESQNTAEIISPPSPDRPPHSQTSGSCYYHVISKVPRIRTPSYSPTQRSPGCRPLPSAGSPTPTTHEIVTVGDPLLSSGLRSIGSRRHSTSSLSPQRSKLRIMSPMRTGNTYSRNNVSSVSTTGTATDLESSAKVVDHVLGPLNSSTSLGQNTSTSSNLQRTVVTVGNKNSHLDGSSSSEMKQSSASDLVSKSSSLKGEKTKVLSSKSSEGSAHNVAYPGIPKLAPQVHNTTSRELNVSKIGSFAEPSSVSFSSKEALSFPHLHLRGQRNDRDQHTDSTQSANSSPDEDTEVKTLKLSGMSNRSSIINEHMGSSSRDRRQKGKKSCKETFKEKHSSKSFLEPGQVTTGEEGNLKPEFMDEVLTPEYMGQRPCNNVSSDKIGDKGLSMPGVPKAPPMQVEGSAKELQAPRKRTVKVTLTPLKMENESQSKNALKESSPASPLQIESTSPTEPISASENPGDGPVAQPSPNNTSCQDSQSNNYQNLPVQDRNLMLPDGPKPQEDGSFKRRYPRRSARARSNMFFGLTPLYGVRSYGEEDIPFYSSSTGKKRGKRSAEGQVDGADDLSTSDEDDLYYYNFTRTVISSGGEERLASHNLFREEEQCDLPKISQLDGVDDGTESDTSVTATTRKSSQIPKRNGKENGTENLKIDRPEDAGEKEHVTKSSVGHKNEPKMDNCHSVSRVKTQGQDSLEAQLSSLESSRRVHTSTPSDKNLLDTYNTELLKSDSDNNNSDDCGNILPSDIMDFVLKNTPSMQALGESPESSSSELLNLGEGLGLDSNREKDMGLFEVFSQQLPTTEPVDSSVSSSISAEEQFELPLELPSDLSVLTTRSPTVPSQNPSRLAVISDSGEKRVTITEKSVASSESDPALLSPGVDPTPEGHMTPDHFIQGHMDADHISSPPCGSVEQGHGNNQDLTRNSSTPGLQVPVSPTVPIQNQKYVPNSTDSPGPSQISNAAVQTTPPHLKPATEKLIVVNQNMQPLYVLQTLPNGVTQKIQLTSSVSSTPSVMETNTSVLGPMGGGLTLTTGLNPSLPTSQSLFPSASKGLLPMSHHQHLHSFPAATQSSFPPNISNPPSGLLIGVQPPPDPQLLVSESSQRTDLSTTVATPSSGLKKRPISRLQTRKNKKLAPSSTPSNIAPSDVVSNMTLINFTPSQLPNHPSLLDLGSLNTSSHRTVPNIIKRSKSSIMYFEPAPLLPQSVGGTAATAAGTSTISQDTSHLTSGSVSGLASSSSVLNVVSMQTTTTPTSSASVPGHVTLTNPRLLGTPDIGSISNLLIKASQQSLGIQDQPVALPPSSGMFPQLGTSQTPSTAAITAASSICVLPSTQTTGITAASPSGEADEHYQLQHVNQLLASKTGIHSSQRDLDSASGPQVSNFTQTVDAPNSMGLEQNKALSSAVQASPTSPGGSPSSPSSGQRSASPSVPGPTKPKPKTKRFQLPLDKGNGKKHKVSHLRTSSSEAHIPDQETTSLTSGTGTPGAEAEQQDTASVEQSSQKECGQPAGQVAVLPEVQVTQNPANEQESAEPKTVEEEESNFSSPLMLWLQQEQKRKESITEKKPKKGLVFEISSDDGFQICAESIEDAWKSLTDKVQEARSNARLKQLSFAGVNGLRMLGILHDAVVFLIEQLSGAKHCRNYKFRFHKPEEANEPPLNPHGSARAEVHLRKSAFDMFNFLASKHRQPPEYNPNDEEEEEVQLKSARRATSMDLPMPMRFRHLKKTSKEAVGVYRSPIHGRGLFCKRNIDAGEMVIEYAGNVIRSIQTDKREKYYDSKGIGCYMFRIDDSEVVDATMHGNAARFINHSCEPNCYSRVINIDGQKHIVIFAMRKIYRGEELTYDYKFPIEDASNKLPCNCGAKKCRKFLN
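Steps: dispense CXXC domain solution (7 uM) → pin compounds or unlabeled HOX-A9 DNA control → 5 min ambient → add FLSN-HOX-A9 solution (50 nM) → spin → 30 min ambient → fluorescence polarization. Tris pH 7.5/NaCl/DTT/BSA buffer.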
Menin MLL FP FL: qHTS Assay for Inhibitors Targeting the Menin-MLL Interaction in MLL Related Leukemias: Competition With Fluorescein Labeled MLL-derived Peptide; Fluorescence polarization, fluorescein-MLL peptide displacement from menin; FP activity change, % at 61.4 µM; 290,000 tested, under 10 active; AID 1766, 2009; active = well fitted curve in the direction sought with a large enough effect in the polarisation, not every such curve was filed as active; inconclusive = small, poorly fitted or top-dose-only effect, or effect the other way, or a change in a side signal; inactive = no such curve, though single readings can be large or run the other way; the % refers to the polarisation
Menin-MLL TR inh: qHTS Assay for Inhibitors Targeting the Menin-MLL Interaction in MLL Related Leukemias: Competition With Texas Red Labeled MLL-derived Mutant Peptide; O00255; Menin + Texas Red MLL mutant peptide, fluorescence polarization; Potency, µM (doses to about 61.6 µM), usual class: inhibitors; actives 0.23% (n = 270,000); AID 1768, 2009; active = well fitted inhibition curve with a large enough effect in the polarisation, with a control signal flat, not every such curve was filed as active; inconclusive = small, poorly fitted or top-dose-only effect, or effect the other way, or a change in a side signal; inactive = no such curve, though single readings can be large or run the other way; the % refers to the polarisation
TRPV1 PAM: HTS Assay for Compounds that Act as Potentiators of the Vanilloid Receptor 1; Transient receptor potential cation channel subfamily V member 1 (Homo sapiens), Q8NER1; TRPV1-expressing cells, Fluo-8 calcium influx, capsaicin EC20 potentiation; potentiation, % at 8.33 µM; actives 0.02% (n = 320,000); in the data active = potentiation above about 80%; inconclusive = between about 30% and that limit
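TRPV1-expressing cells were cultured overnight at 35.5C and loaded with Fluo-8 calcium dye for 40 to 90 min at room temperature. After a 10 s baseline, compound was added and calcium influx was read kinetically for 3 min (ex 480/em 520 nm).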
TRPV1 agonist: HTS Assay for Compounds that Act as Agonists of the Vanilloid Receptor 1; activation, % at 8.33 µM; Transient receptor potential cation channel subfamily V member 1 (Homo sapiens), Q8NER1; TRPV1-expressing cells, Fluo-8 calcium influx, agonist mode; actives 0.19% (n = 320,000); in the data active = activation above about 80%; inconclusive = between about 30% and that limit
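Fluo-8 calcium influx in TRPV1-expressing cells, kinetic read (ex 480/em 520 nm). Compound added and read 3 min for agonist activity, followed by capsaicin at EC20 final and 2 min further read for enhancement.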
MLL CXXC FP-Fl: qHTS Fluorescence Polarization (FP) Assay for Inhibitors of MLL CXXC domain - DNA interaction: Fluorescein FP. actives 70% (n = 200). Potency, µM (doses to about 345 µM), hits mostly inhibitors. MLL CXXC-DNA binding, fluorescein FP. shares compounds with CXXC DNA block; also: nearly all actives have a fitted effect of over 80% in size
MLL CXXC FP-TR: qHTS Fluorescence Polarization (FP) Assay for Inhibitors of MLL CXXC domain - DNA interaction: Texas Red FP; shares compounds with CXXC DNA block; MLL CXXC-DNA binding, Texas Red fluorescence polarization; AID 624161, 2012; actives 40% (n = 200); Potency, µM (titrated, usually from 345 µM), usual class: inhibitors; also: nearly all actives have a fitted effect of over 75% in size
MLL CXXC TRF: qHTS Fluorescence Polarization (FP) Assay for Inhibitors of MLL CXXC domain - DNA interaction: HTRF Assay. shares compounds with CXXC DNA block. AID 624162, 2012. Potency, µM (doses to about 172 µM), most hits filed as inhibitors. MLL CXXC-DNA binding, HTRF, biochemical. actives 30% (n = 210); also: nearly all actives have a fitted effect of over 80% in size
Each line names hits and unclear results; the compound was inactive in the other large screens (follow-up assays come after a bar, where shown). Rows were chosen to be rich in hits. Some 0.32% of all compounds tested hit in one or more screens of this group. Unless noted, calls follow the shape of the dose curve; as a rule, active = well fitted inhibition curve with a large enough effect; inconclusive = small, poorly fitted or top-dose-only effect; inactive = no such curve, though single readings can be large or run the other way.

CC(C)c1cc2c(c(O)c1O)[C@@]1(C(=O)O)CCCC(C)(C)[C@@H]1CC2	Menin-MLL TR inh inconclusive (no result: CXXC DNA block, TRPV1 PAM, TRPV1 agonist)
Nc1c([N+](=O)[O-])ccc(Oc2ccccc2)c1Cl	Menin MLL FP FL inconclusive (no result: CXXC DNA block, TRPV1 PAM, TRPV1 agonist)
Cc1cc(/C=C2\C(=O)NC(=O)N(c3ccccc3)C2=O)c(C)n1-c1ccc(C(=O)O)c(Cl)c1	CXXC DNA block inconclusive | MLL CXXC FP-Fl inactive | MLL CXXC FP-TR 113µM | MLL CXXC TRF inactive
Cc1cc(/C=C2\C(=O)NC(=O)N(c3ccccc3F)C2=O)c(C)n1-c1cc(C(=O)O)cc(C(=O)O)c1	CXXC DNA block 13µM | MLL CXXC FP-Fl 8µM | MLL CXXC FP-TR 22µM | MLL CXXC TRF 24µM
CC1=NN(c2ccccc2)C(=O)/C1=C/c1c(O)[nH]c(=O)[nH]c1=O	none
O=c1[nH]c(O)c(/C=C2\C=NN=C2c2ccccc2)c(=O)[nH]1	CXXC DNA block inconclusive | MLL CXXC FP-Fl inactive | MLL CXXC FP-TR 126µM | MLL CXXC TRF 49µM
Cc1cc(/C=C2\C(=O)NC(=O)N(c3ccc(F)cc3)C2=O)c(C)n1-c1cccc(C(=O)O)c1	none

Compound activity deposited in PubChem BioAssay by National Center for Advancing Translational Sciences (NCATS).
